FXN GAA850 act: FXN promoter activators, primary screen, cell-based, luciferase luminescence, HEK293 lucGAA850 | HEK293 lucGAA850 FXN promoter luciferase reporter, 24 h; percent of 10 µM SAHA response | activation, % at 6 µM | 360,000 compounds, 0.56% hits | AID 540364, 2011;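 active = activation above the average of all compounds screened plus 3 SD, cutoff fixed separately per campaign, cut at about 7.5% in these data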
Wnt bcat act: Wnt/beta-catenin pathway activators, primary screen, cell-based, plate reader, single point; activation, % at 9.35 µM; Wnt/beta-catenin reporter cell assay, activator; 300,000 compounds, 1.2% hits; in the data active = activation above about 30%, passing the limit was not always enough
C2C12 statin: suppressors of statin myotoxicity in C2C12 myotubes, primary screen, cell-based, single point, plate reader. AID 602340, 2012. C2C12 myotubes + simvastatin, ATP luminescence, 48 h; scaled: DMSO 0, geranylgeraniol control 100. 330,000 compounds, 0.78% hits. rescue of ATP level, % at 7.49 µM;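 active = mean ATP rescue above about 67%, or every replicate alone reaching that limit, limit read from the data, passing the limit was not always enough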;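 also: myotubes were challenged with 10 µM simvastatin during compound exposure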
esBAF inh: Bmi1 luciferase reporter increase in mESCs, primary screen, esBAF inhibitor project, mouse ES cells, Bmi1 luciferase knock-in, single point; 24 h; 100% = twice the neutral-well signal; 350,000 compounds, 2% hits; reporter increase, % at 12.5 µM; in the data active = activation above about 40%;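 also: a rise in the Bmi1 reporter signal indicates esBAF inhibition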
MITF TRPM1 HTS: activators of MITF-driven TRPM1 promoter reporter, primary screen, cell-based, SK-MEL-5, luciferase, single point; SK-MEL-5 TRPM1-promoter luciferase, 24 h; % of positive control, neutral wells = 0; activation, % at 12.5 µM; 300,000 compounds, 0.75% hits; AID 588334, 2011;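 active = mean activation of at least 80% with every replicate also reaching 80%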
GAA30 FXN cntr: GAA30 FXN promoter activators, confirmation, counter-screen for GAA850 frataxin promoter activator project, cell-based, luminescence, HEK293, lucGAA30, triplicate; AID 588350, 2011; activation, % at 6 µM; 1,900 compounds, 66% hits; HEK293 lucGAA30 FXN promoter luciferase, 24 h; DMSO = 0%, 5 µM ipriflavone = 100%; shares compounds with FXN GAA850 act;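 active = mean activation above the mean of solvent-only control wells plus 3 SD, cut at about 22% in these data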;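 also: counterscreen of GAA850 promoter hits where activity marks nonselective or luminescence artifacts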
GAA850 confirm: FXN GAA850 promoter activators in reporter cells, confirmation, cell-based, luminescence, HEK293 lucGAA850, triplicate; shares compounds with FXN GAA850 act; HEK293 lucGAA850 FXN promoter luciferase reporter, 24 h; 100% = activation by SAHA; activation, % at 6 µM; 1,900 compounds, 86% hits; AID 588351, 2011;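 active = mean activation above a set limit taken from the primary screen, cut at about 8% in these data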
Of the large screens only hits and unclear results are named; the others gave an inactive call (follow-up assays come after a bar, where shown); ! = not active in a repeat. Sampled rows, rich in hits. Any-hit rate of the full collection: about 3.3%.

COc1cc(NC(=O)c2cc3ccccc3o2)c(OC)cc1Br	FXN GAA850 act 17.3 (no result: Wnt bcat act) | GAA30 FXN cntr 24.1 | GAA850 confirm 15.9
c1ccc(-c2n[nH]c(-c3ccccn3)n2)nc1	FXN GAA850 act 7.7! | GAA30 FXN cntr 102 | GAA850 confirm 27
Cn1c2ccccc2c(=O)c2ccc(Cl)cc21	none (no result: MITF TRPM1 HTS)
Cc1cc(C)c(C#N)c(SCc2nnc(-c3ccccc3[N+](=O)[O-])o2)n1	FXN GAA850 act 8.9, Wnt bcat act 75 | GAA30 FXN cntr 108 | GAA850 confirm 41
CN(C(=O)c1ccc(S(=O)(=O)N2CCCC2)cc1)C1CCS(=O)(=O)C1 (stereo not given)	none
O=C(Nc1nc2c(s1)CCCC2)Oc1ccccc1	none (no result: Wnt bcat act)
COc1ccc(/C=C/C(=O)c2ccc(OC)cc2OC)cc1	none
O=C(N/N=C/c1cccc([N+](=O)[O-])c1)c1ccc2c(c1)OCCO2	FXN GAA850 act 8.9, Wnt bcat act 40.4, esBAF inh 44.4 (no result: MITF TRPM1 HTS) | GAA30 FXN cntr 119.4 | GAA850 confirm 37.4
O=C(O)c1ccc(N=Nc2c(O)ccc3ncccc23)cc1	FXN GAA850 act 8.5 | GAA30 FXN cntr 107.5 | GAA850 confirm 39.1
Fc1ccc(N2CCN(c3cnc4ccccc4n3)CC2)cc1	FXN GAA850 act 7.9, Wnt bcat act 42.2 | GAA30 FXN cntr 106.1 | GAA850 confirm 41.4
COc1ccc(-c2nnn(CC(=O)N(c3cccc(O)c3)C(C)C(=O)NC3CCCC3)n2)cc1OC (stereo not given)	none (no result: C2C12 statin, esBAF inh)
O=C(Cn1ncc(Cl)c(Cl)c1=O)N1CCOCC1	FXN GAA850 act 9.3 (no result: C2C12 statin, esBAF inh) | GAA30 FXN cntr inactive | GAA850 confirm inactive
CN(C(=O)CSc1nc(-c2ccccc2)cs1)C1CCS(=O)(=O)C1 (stereo not given)	none (no result: Wnt bcat act)
Oc1ccc(-c2csc(Nc3ccccn3)n2)cc1O	FXN GAA850 act 13 (no result: MITF TRPM1 HTS) | GAA30 FXN cntr 96 | GAA850 confirm 56
Cc1nn2c(nc(N3CCCCC3)c3ccccc32)c1C=O	FXN GAA850 act 9.5 (no result: C2C12 statin, esBAF inh) | GAA30 FXN cntr inactive | GAA850 confirm 12
O=C(CCN1CCC(c2ccccc2)C1)c1cccs1 (stereo not given)	none (no result: C2C12 statin, esBAF inh)
COC(=O)c1ccc(COC(=O)CNC(=O)c2ccc(-c3ccccc3)cc2)cc1	FXN GAA850 act 8.1 (no result: C2C12 statin, esBAF inh) | GAA30 FXN cntr 76 | GAA850 confirm 22
O=C(C[C@H]1CC[C@@H](NS(=O)(=O)c2cccc(F)c2)[C@@H](CO)O1)NCc1ccc2c(c1)OCO2	none (no result: FXN GAA850 act, Wnt bcat act, MITF TRPM1 HTS)
CC(=O)N(C)C[C@@H]1Oc2cc(C#Cc3ccccc3)ccc2S(=O)(=O)N([C@@H](C)CO)C[C@@H]1C	none (no result: FXN GAA850 act, Wnt bcat act, MITF TRPM1 HTS)
CCCc1cc(C(=O)Nc2cc(C)ccc2O)no1	FXN GAA850 act 10, esBAF inh 57 | GAA30 FXN cntr 91 | GAA850 confirm 43
CCN(CC)S(=O)(=O)c1cc(NC(=O)CSc2nc3c(cc2C#N)C(=O)CC(C)(C)C3)ccc1C	FXN GAA850 act 10.2 (no result: Wnt bcat act, C2C12 statin, esBAF inh) | GAA30 FXN cntr inactive | GAA850 confirm inactive
CCOc1ccc(C(=S)N2CCCC2)cc1OC	none (no result: C2C12 statin, esBAF inh)
Cc1cc(C)cc(N=Cc2ccc([N+](=O)[O-])s2)c1	FXN GAA850 act 16.3 (no result: Wnt bcat act, C2C12 statin, esBAF inh) | GAA30 FXN cntr inactive | GAA850 confirm inactive
C[C@H]1CN([C@@H](C)CO)C(=O)c2cc(/C=C/c3ccccc3)cnc2O[C@@H]1CN(C)C(=O)C1CCCCC1	none (no result: FXN GAA850 act, Wnt bcat act, MITF TRPM1 HTS)
CN(C)C(=O)c1cccc(-c2ccc3c(c2)[C@H]2[C@H](CCN2C(=O)c2ccncc2)[C@@H](CO)N3C)c1	none (no result: FXN GAA850 act, Wnt bcat act, MITF TRPM1 HTS)
O=C(NCc1ccccc1)c1nc(S(=O)(=O)Cc2ccccc2)ncc1Cl	FXN GAA850 act 17 | GAA30 FXN cntr inactive | GAA850 confirm 28
C=C1CC(Cn2cc(Br)c(=O)[nH]c2=O)(c2ccc(-c3ccccc3)cc2)OC1=O (stereo not given)	FXN GAA850 act 10.7 (no result: C2C12 statin, esBAF inh) | GAA30 FXN cntr inactive | GAA850 confirm 52.2
C[C@H](O)C#Cc1cnc2c(c1)C(=O)N([C@H](C)CO)C[C@H](C)[C@H](CN(C)Cc1ccc(-c3ccccc3)cc1)O2	none (no result: FXN GAA850 act, Wnt bcat act, MITF TRPM1 HTS)
CCOC(=O)c1cnn2c(C)cc(-c3ccc(F)cc3)nc12	FXN GAA850 act 8.3, MITF TRPM1 HTS 90.6 (no result: Wnt bcat act) | GAA30 FXN cntr 112.3 | GAA850 confirm 36.6
Cc1ccc(C(=O)NCc2ccc3c(c2)OCO3)cc1C	FXN GAA850 act 8.7 | GAA30 FXN cntr 57 | GAA850 confirm 22
Cc1ccc(CS(=O)(=O)c2ncc(Cl)c(C(=O)Nc3ccc(OC(F)F)cc3)n2)cc1	none
CC(C)NC(=O)N[C@@H]1CC[C@@H](CCNC(=O)C2CCOCC2)O[C@H]1CO	none (no result: FXN GAA850 act, Wnt bcat act, MITF TRPM1 HTS)
C[C@@H]1CN([C@H](C)CO)S(=O)(=O)c2ccc(-c3ccccc3)cc2O[C@H]1CN(C)C(=O)c1ccccc1F	none (no result: FXN GAA850 act, Wnt bcat act, MITF TRPM1 HTS)
COc1cccc(NC(=O)Nc2cc(C)ccc2F)c1	FXN GAA850 act 8.2, esBAF inh 61.1 (no result: Wnt bcat act, MITF TRPM1 HTS) | GAA30 FXN cntr 79.6 | GAA850 confirm 25.4
COC(=O)N=Nc1c(O)[nH]c2ccc(Br)cc12	FXN GAA850 act 10, Wnt bcat act 53 | GAA30 FXN cntr 144 | GAA850 confirm 32
CCc1ccccc1NC(=O)NC1CCCCC1	none (no result: Wnt bcat act)
CC(C)C[C@@H](CSc1ccccc1)N1CCN(C)CCC1=O	none
N#C/C(=N\Nc1ccc(Cl)cc1)C(=N)N1CCCCCC1	FXN GAA850 act 12 (no result: C2C12 statin, esBAF inh) | GAA30 FXN cntr 130 | GAA850 confirm 49
C[C@H](CO)N1C[C@H](C)[C@@H](CN(C)C(=O)Nc2ccccc2)OCCCC[C@H](C)Oc2ccc(NS(C)(=O)=O)cc2C1=O	none (no result: FXN GAA850 act, Wnt bcat act, C2C12 statin, MITF TRPM1 HTS)
C[C@H]1CN([C@@H](C)CO)S(=O)(=O)c2ccc(C#CC(C)(C)O)cc2O[C@@H]1CN(C)C(=O)C1CC1	none (no result: FXN GAA850 act, Wnt bcat act, esBAF inh, MITF TRPM1 HTS)
C[C@H](CO)N1C[C@H](C)[C@@H](CN(C)S(C)(=O)=O)Oc2ncc(C3=CCCC3)cc2C1=O	none (no result: FXN GAA850 act, Wnt bcat act, MITF TRPM1 HTS)
CC1=NN(c2ccccc2)C(=O)/C1=C\C=C\c1ccccc1	FXN GAA850 act 8.6 (no result: C2C12 statin, esBAF inh, MITF TRPM1 HTS) | GAA30 FXN cntr inactive | GAA850 confirm 14

Source: PubChem BioAssay (several laboratories)
